The experiment relates to Trichuris muris adult worms. The experiment is described as follows: mean motility score (Paragon pixel variance) of adult worms (arbitrary units); higher = more motile worms, i.e. less anthelmintic effect; extreme values may be limits of the assay. To be noted: 100 µM; 24 h. In a few lines:
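Motility score was obtained through Paragon pixel-variance analysis and averaged across replicate wells. To generate it, single adult Trichuris muris worms taken from infected NOD SCID mice were kept for 24 h at 37°C and 5% CO2 in 96-well plates, each well holding 100 μL RPMI-1640 plus antibiotics and drug at 100 μM (1% v/v DMSO). The plates were then recorded on an automated phenotyping platform (200 frames, 100 ms apart).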
In the case of `CN(C(=O)CN(CCO)CC(=O)N(C)C(C)(C)Cc1ccccc1)C(C)(C)Cc1ccccc1` [oxethazaine], the mean motility score turned out to be 184. In the case of `NC(N)=O` [urea], the mean motility score amounted to 4760. Turning to `N=C(N)NCCC[C@H](N)C(=O)O` [arginine], the mean motility score was found to be 2980.

`COc1ccc(Cl)cc1C(=O)NCCc1ccc(S(=O)(=O)NC(=O)NC2CCCCC2)cc1` [glyburide]: the mean motility score was found to be 2300.

Regarding `C[C@](N)(Cc1ccc(O)c(O)c1)C(=O)O` [methyldopa], the mean motility score amounted to 4060.

The compound `Nc1nnc(-c2cccc(Cl)c2Cl)c(N)n1` [lamotrigine] displayed a mean motility score of 2280. `CN1CCCN=C1COC(=O)C(O)(c1ccccc1)C1CCCCC1.Cl` (stereo not drawn) [oxyphencyclimine hydrochloride] returned a mean motility score of 3070.

Compound `CCN(Cc1ccncc1)C(=O)C(CO)c1ccccc1` (stereo not drawn) [tropicamide] displayed a mean motility score of 2030. `NCCCC[C@H](N[C@@H](CCc1ccccc1)C(=O)O)C(=O)N1CCC[C@H]1C(=O)O` [lisinopril] registered a mean motility score of 1970. To `CN1CCCC(n2nc(Cc3ccc(Cl)cc3)c3ccccc3c2=O)CC1.Cl` (stereo not drawn) [azelastine hydrochloride] belongs 396; to `O=C1c2c(O)ccc(O)c2C(=O)c2c(NCCNCCO)ccc(NCCNCCO)c21` [mitoxantrone], 1350; to `O=C(COc1ccc(Cl)cc1)N1CCN(Cc2ccc3c(c2)OCO3)CC1` [fipexide], 241.

`CC(C)(C)c1ccc(C(O)CCCN2CCC(C(O)(c3ccccc3)c3ccccc3)CC2)cc1` (stereo not drawn) [terfenadine] came in with a mean motility score of 1. The compound `CC1(C)O[C@@H]2C[C@H]3[C@@H]4C[C@H](F)C5=CC(=O)C=C[C@]5(C)[C@@]4(F)[C@@H](O)C[C@]3(C)[C@]2(C(=O)CO)O1` [fluocinolone acetonide] came in with a mean motility score of 2800. Take `CC(=O)Oc1ccc(C(c2ccc(OC(C)=O)cc2)c2ccccn2)cc1` [bisacodyl]: the mean motility score came out at 2870. `Clc1cc(Cl)c(OCC#CI)cc1Cl` [haloprogin] returned a mean motility score of 2180. Compound `CCCN(CCc1cccs1)[C@H]1CCc2c(O)cccc2C1` [rotigotine] came in with a mean motility score of 3100. For `COc1cc(C(=O)NS(=O)(=O)c2ccccc2C)ccc1Cc1cn(C)c2ccc(NC(=O)OC3CCCC3)cc12` [zafirlukast], the mean motility score came out at 0. Take `CC(C)(C)NC(=O)[C@H]1CC[C@H]2[C@@H]3CC[C@H]4NC(=O)C=C[C@]4(C)[C@H]3CC[C@]12C` [finasteride]: the mean motility score came out at 2080. As for `COC(=O)c1ccc2c(c1)NC(=O)/C2=C(\Nc1ccc(N(C)C(=O)CN2CCN(C)CC2)cc1)c1ccccc1` [nintedanib], the figure is 3140. In turn, `Oc1nc2ccccc2n1CCCN1CCC(n2c(O)nc3cc(Cl)ccc32)CC1` [domperidone] registered a mean motility score of 3910. With `Nc1nc(O)c2ncn(COC(CO)CO)c2n1` [ganciclovir], the mean motility score came to 2950. On to `COc1nc(C)nc(Cl)c1NC1=NCCN1` [moxonidine], for which the mean motility score came out at 3500. The compound `CN(C)C(=N)N=C(N)N.Cl` [metformin hydrochloride] returned a mean motility score of 4240.

Compound `NC(=O)CC[C@H](N)C(=O)O` [glutamine] registered a mean motility score of 3380.

In the case of `Nc1ccccc1NC(=O)c1ccc(CNC(=O)OCc2cccnc2)cc1` [entinostat], the mean motility score is 2720. Compound `Clc1ccccc1C(c1ccccc1)(c1ccccc1)n1ccnc1` [clotrimazole] displayed a mean motility score of 0. Compound `NC(=O)N1c2ccccc2C=Cc2ccccc21` [carbamazepine] gave a mean motility score of 3020. In turn, `c1ccc(CC2=NCCN2)cc1` [tolazoline] had a mean motility score of 1230. In turn, `C#C[C@]1(O)CC[C@H]2[C@@H]3CCC4=CC(=O)CC[C@@H]4[C@H]3CC[C@@]21CC` [levonorgestrel] showed a mean motility score of 3390.

`Cc1ccc(C(=O)Nc2ccc(CN3CCN(C)CC3)c(C(F)(F)F)c2)cc1C#Cc1cnc2cccnn12` [ponatinib] gave a mean motility score of 1760. In the case of `CN(C)CCc1c[nH]c2ccc(C[C@H]3COC(=O)N3)cc12` [zolmitriptan], the mean motility score is 3180. Take `O=c1[nH]c(=O)n([C@H]2C[C@H](O)[C@@H](CO)O2)cc1F` [floxuridine]: the mean motility score came to 2280. For the compound `Cc1cc(C2CCCCC2)n(O)c(=O)c1` [ciclopirox], the mean motility score was 3190.

Consider `CCN(CC)C(C)CN1c2ccccc2Sc2ccccc21.Cl` (stereo not drawn) [ethopropazine hydrochloride], for which the mean motility score was 114.

For the compound `COc1ccc2cccc(CCNC(C)=O)c2c1` [agomelatine], the mean motility score stood at 3270.

Take `Nc1ccc(S(=O)(=O)NC(=O)c2ccccc2)cc1` [sulfabenzamide]: the mean motility score turned out to be 4050. `CC[N+](CC)(CC)CCOc1cccc(OCC[N+](CC)(CC)CC)c1OCC[N+](CC)(CC)CC.[I-].[I-].[I-]` [gallamine triethiodide] returned a mean motility score of 4310.

Values taken from the supplement of paper PMC10503962.
